Results published in PubChem BioAssay (Tox21).
Records with an inconclusive call do not appear. The source made the active and inactive calls. Calls come from the whole dose curve.

Biological target: Thyrotropin receptor (Homo sapiens) (UniProt P16473)
Test: qHTS assay to identify small molecule antagonists of the thyroid stimulating hormone receptor (TSHR) signaling pathway (AID 1259385); note: nearly all actives have a fitted effect of over 20% in size
Conditions: TSHR-HEK293 cAMP HTRF, TSH-stimulated antagonist mode; series mostly up to 92.4 µM; activity change, negative = inhibition: at the top concentration
Excerpt: U.S. Tox21 Program National Center for Advancing Translational Sciences [NCATS] NIH Chemical Genomics Center [NCGC] U.S. Environmental Protection Agency [EPA] National Institutes of Environmental Health Sciences [NIEHS] National Toxicology Program [NTP] U.S. Food and Drug Administration [FDA] Tox21 Assay Overview: TSHR is the receptor for thyrotropin (thyroid stimulating hormone or TSH), a member of the glycoprotein hormone family. TSH is released by the anterior pituitary gland and is the main regulator of thyroid gland growth and development. Upon binding circulating thyrotropin, a G-protein signal cascade activates adenylyl cyclase and […] cAMP concentration is increased. cAMP is a key second messenger involved extensively in cellular signal transduction pathways associated with the majority of G-protein coupled receptors (GPCRs). The activation of these GPCRs by neurotransmitters, lipids, nucleotides, peptides and hormones results in the activation or the inhibition of plasma membrane-bound adenylate cyclase through heterotrimeric G-proteins. A cell-based TSHR assay can be used to screen chemical compounds that modulate TSHR either in agonist or antagonist mode.
Tox21 Assay Protocol Summary: TSHR-Hek293 cells were dispensed at 800 cells/4uL/well in 1536-well white plates using a Multidrop dispenser. After the assay plates were incubated at a 37C/5% CO2 incubator for 18 hrs, 23 nL of compounds dissolved in DMSO, positive controls or DMSO only was transferred to the assay plate by a pin tool, followed by 1 ul medium containing Ro20-1724. For the antagonist mode screening, 1 uL of TSH was added on the top of the cell/compound mixtures to achieve a final agonist concentration of 1.5 ng/mL. After 30 min of incubation at room temperature, 2.5 ul/well of cAMP-d2 and 2.5 ul/well of anti-cAMP-cryptate were added respectively into the assay plates using a Flying Reagent Dispenser. The plates were incubated at room temperature for 1 hr. The fluorescence intensity in the plates was measured using an Envision plate reader. Each test compound was measured at 15 concentrations and in triplicates.
% is set by controls: 0 for no effect and ±100 for the full control effect; potency is the fitted concentration of half-maximal effect.

Sequence of Thyrotropin receptor (Homo sapiens) (P16473 whole entry, looked up): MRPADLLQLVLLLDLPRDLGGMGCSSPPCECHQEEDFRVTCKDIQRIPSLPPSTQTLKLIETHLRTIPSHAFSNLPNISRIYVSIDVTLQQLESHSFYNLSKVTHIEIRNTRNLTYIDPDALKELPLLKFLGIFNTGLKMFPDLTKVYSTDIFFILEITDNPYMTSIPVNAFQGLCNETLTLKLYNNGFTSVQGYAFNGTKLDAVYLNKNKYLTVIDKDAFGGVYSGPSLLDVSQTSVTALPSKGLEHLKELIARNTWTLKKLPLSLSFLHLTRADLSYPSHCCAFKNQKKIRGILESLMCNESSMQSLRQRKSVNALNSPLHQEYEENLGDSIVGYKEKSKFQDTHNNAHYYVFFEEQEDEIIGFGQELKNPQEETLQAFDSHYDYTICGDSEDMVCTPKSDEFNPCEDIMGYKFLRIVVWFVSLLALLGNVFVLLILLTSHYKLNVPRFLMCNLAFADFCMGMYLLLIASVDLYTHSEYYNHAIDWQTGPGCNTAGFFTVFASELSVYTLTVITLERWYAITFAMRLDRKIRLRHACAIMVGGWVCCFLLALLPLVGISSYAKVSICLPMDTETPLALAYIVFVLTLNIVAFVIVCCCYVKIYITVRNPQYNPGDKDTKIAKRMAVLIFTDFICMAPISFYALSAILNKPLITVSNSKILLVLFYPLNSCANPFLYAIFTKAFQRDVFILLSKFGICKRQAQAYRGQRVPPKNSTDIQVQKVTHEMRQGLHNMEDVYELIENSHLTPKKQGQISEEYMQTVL

Compound | activity change, negative = inhibition | Potency
Oc1cc2ccccc2cc1O | 0.402% (inactive) | 
COc1cc(C(C)C)c2c(c1)S(=O)(=O)N(COc1cc(=O)n3cccc(OCCN4CCCCC4)c3n1)C2=O | -0.822% [at 19 µM] (inactive) | 
C=C(C)CCCC | -0.429% (inactive) | 
CCOCOCC | 2.12% (inactive) | 
CCCC(CC)CCCCCCCN (stereo not given) | -0.221% (inactive) | 
CCCCCCOc1cc(C)c(O)c(C)c1C |  | 55.1 µM (active)
CCOB(OCC)OCC | 3.15% (inactive) | 
O=C(Oc1ccccc1)c1cccc(C(=O)Oc2ccccc2)c1 | -0.159% (inactive) | 
CCN(CC)c1cccc(C)c1 | 3.71% (inactive) | 
COc1cc(C(=O)NS(=O)(=O)c2ccccc2C)ccc1Cc1cn(C)c2ccc(NC(=O)OC3CCCC3)cc12 | -4.02% [at 42.5 µM] (inactive) | 
CO[Si](CCCNCCNCCN)(OC)OC | 1.12% (inactive) | 
CCNc1nc(NC(C)CC)nc(OC)n1 (stereo not given) | -0.122% (inactive) | 
Cc1cc(=O)[nH]c(=O)[nH]1 | -0.939% (inactive) | 
CCCSS/C(CCO)=C(\C)N(C=O)Cc1cnc(C)nc1N | -1.23% [at 42.5 µM] (inactive) | 
OCCCCl | 0.657% (inactive) | 
Cc1ccc2ccc3cccc4ccc1c2c34 | -1.52% (inactive) | 
CCCCCCCC/C=C\CCCCCCCC(=O)N(C)CC(=O)O | -9.24% (inactive) | 
COc1ccc(-n2nc(CCC(=O)N(C)O)cc2-c2ccc(Cl)cc2)cc1 | -4.59% [at 42.5 µM] (inactive) | 
OCCCc1cccnc1 | 1.7% (inactive) | 
CCOC(=O)[C@@](C)(N)Cc1ccc(O)c(O)c1 | 0.849% [at 42.5 µM] (inactive) | 

Compound | activity change, negative = inhibition | Potency
O=c1cccc[nH]1 | 2.23% (inactive) | 
Cn1cnc2ncnc(N)c21 | -2.42% [at 42.5 µM] (inactive) | 
CO[C@H]1C=CO[C@@]2(C)Oc3c(C)c(O)c4c(O)c(cc(O)c4c3C2=O)NC(=O)/C(C)=C\C=C/[C@H](C)[C@H](O)[C@@H](C)[C@@H](O)[C@@H](C)[C@H](OC(C)=O)[C@@H]1C | -0.661% (inactive) | 
CC(C)c1cccc(C(C)C)c1N1C(=O)c2ccc(O)cc2C1=O | -2.52% (inactive) | 
CCc1cccc(CC)c1NC(=O)C(=O)O | 4.58% (inactive) | 
Cn1cccc1 | -0.828% (inactive) | 
OCCC(O)CO (stereo not given) | -4.96% (inactive) | 
NC(=O)C(=O)N/N=C/c1ccc([N+](=O)[O-])o1 | 6.82% [at 42.5 µM] (inactive) | 
CN(C)CCOC(c1ccccc1)c1ccccc1 (tested in a mixture with another compound) | -2.13% (inactive) | 
CNC(=O)c1cc(Oc2ccc(NC(=O)Nc3ccc(Cl)c(C(F)(F)F)c3)cc2)ccn1 | -0.56% [at 42.5 µM] (inactive) | 
CC(C)(C)CC(C)(C)c1ccccc1O | 9.01% (inactive) | 
CCN(CC)CCOC(=O)C1(C2CCCCC2)CCCCC1 |  | 29.8 µM (active)
C=CC(=C)CC/C=C(\C)CCC=C(C)C | 0.374% [at 19 µM] (inactive) | 
O=C1NCCN1CCN1CCC(c2cn(-c3ccc(F)cc3)c3ccc(Cl)cc23)CC1 |  | 29.8 µM (active)
Nc1ncnc2c1ncn2[C@@H]1O[C@H](COP(=O)(O)O)[C@@H](O)[C@H]1O | -3.25% [at 42.5 µM] (inactive) | 
CCOC(=O)C1=C(C)NC(C)=C(C(=O)OCC)C1c1ccccc1/C=C/C(=O)OC(C)(C)C | -5.26% [at 42.5 µM] (inactive) | 
CCc1ccc(O)c(C(C)(C)C)c1 | -4.17% (inactive) | 
C=CC(=O)OCCN(CC)CC | 0.572% (inactive) | 
C[C@@H]1CC[C@H]2C(C)(C)[C@H]3C[C@@]12CC[C@@]3(C)O | -9.62% (inactive) | 
NC(=O)c1ccccc1N | 1.72% (inactive) | 
